Assay [1] can be described thus: resazurin metabolic signal in HepG2 cells – cell-based, resazurin fluorescence, 24 h, PK04 Diversity Set, profiling panel (AID 1172). Further: test concentration not given here. To be noted: HepG2 viability, higher = more signal. On the technique in general: The colour change of resazurin is a common sign of viable cells or microbes.
Assay [2] can be described thus: budding yeast growth changes without added modifier – OD600, strain BY4716, 24 h, basal condition, primary screen (AID 1173). The following applies: S. cerevisiae BY4716 growth, OD600, 24 h; higher = more signal, called active from +8 up or from −8 down.
A short description of assay [3]: viability profiling in MM1S myeloma cells – cell-based, resazurin fluorescence, basal, 24 h, PK04 Diversity Set, profiling panel (AID 1174).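 Further: MM1S multiple myeloma cell line; test concentration not given here.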 The following applies: higher = more signal, called active from +8 up or from −8 down.
The target of assay [4] is Dihydroorotate dehydrogenase (quinone), mitochondrial (Plasmodium falciparum (isolate 3D7)) (UniProt Q08210). The assay can be described thus: inhibition of P. falciparum DHODH – biochemical, C-terminal His tag, absorbance 600 nm, primary screen (AID 1175).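 Further: recombinant parasite enzyme with a five histidine tag at its C terminus; test concentration not given here.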 The following applies: PfDHODH enzyme, DCIP absorbance 600 nm; higher = more signal, called active from +8 up or from −8 down.
Dihydroorotate dehydrogenase (quinone), mitochondrial (Plasmodium falciparum (isolate 3D7)), sequence (Q08210 whole entry, looked up): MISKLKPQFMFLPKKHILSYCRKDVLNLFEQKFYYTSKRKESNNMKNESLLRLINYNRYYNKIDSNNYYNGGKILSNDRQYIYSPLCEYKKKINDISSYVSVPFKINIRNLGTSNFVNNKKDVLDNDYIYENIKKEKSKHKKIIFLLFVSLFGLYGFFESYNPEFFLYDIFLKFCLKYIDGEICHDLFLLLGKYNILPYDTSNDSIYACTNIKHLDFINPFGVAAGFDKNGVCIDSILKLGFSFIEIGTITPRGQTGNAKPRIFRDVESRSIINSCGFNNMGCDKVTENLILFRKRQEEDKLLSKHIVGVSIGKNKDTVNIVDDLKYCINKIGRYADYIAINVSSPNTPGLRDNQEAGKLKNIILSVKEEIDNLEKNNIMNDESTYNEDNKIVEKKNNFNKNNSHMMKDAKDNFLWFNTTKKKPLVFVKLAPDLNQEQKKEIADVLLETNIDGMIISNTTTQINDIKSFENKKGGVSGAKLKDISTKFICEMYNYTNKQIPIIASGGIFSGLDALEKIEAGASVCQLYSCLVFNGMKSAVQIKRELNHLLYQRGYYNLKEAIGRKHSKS

Assay [5] in a line: inhibition of PAO1 biofilm formation – strain PAO1, LB-PBS medium, absorbance 600 nm, primary screen (AID 1176). Further: test concentration not given here. To be noted: P. aeruginosa PAO1 growth/biofilm, A600, 12 h; higher = more signal.
Assay [6] in a line: growth modulation of vineyard yeast isolate – strain RM11-1a, OD600, basal, 24 h, primary screen (AID 1177).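 Further: cultures grown under basal conditions with no added stressor; test concentration not given here.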 The following applies: S. cerevisiae RM11-1a growth, OD600, 24 h; higher = more signal, called active from +8 up or from −8 down.
Assay [7] can be described thus: growth of efflux-deficient E. coli DRC39 – strain DRC39, OD650, 24 h, E. coli filamentation inducers, primary screen (AID 1178).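 Further: growth measured as culture turbidity by optical density at 650 nm; test concentration not given here.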 The following applies: E. coli DRC39 acrAB, higher = more signal, called active from +8 up or from −8 down.
A short description of assay [8]: growth of efflux-deficient E. coli DRC39 – strain DRC39, OD650, 48 h, E. coli filamentation inducers, primary screen (AID 1179).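 Further: screen aims at cell division blockers that make cells filament.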 The following applies: E. coli DRC39 delta-acrAB growth, higher = more signal, called active from +8 up or from −8 down.
The nature of assay [9]: viability profiling in RPMI8226 myeloma cells – cell-based, resazurin fluorescence, basal, 24 h, PK04 Diversity Set, profiling panel (AID 1180).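 Further: RPMI8826 multiple myeloma cell line at 5000 cells per well; test concentration not given here.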 To be noted: higher = more signal.
Assay [10] has as its target E3 ubiquitin-protein ligase XIAP (Homo sapiens) (UniProt P98170). Nature of the assay: small molecules binding XIAP protein – biophysical, small-molecule microarray, fluorescence 635 nm, primary screen (AID 1181).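 Further: score merges 667 nm emission and signal to noise over triplicate slides.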 The following applies: higher = more signal.

Active and inactive are the calls of the source. Unless noted, how the calls were made is not given here.

E3 ubiquitin-protein ligase XIAP (Homo sapiens), sequence (P98170 whole entry, looked up): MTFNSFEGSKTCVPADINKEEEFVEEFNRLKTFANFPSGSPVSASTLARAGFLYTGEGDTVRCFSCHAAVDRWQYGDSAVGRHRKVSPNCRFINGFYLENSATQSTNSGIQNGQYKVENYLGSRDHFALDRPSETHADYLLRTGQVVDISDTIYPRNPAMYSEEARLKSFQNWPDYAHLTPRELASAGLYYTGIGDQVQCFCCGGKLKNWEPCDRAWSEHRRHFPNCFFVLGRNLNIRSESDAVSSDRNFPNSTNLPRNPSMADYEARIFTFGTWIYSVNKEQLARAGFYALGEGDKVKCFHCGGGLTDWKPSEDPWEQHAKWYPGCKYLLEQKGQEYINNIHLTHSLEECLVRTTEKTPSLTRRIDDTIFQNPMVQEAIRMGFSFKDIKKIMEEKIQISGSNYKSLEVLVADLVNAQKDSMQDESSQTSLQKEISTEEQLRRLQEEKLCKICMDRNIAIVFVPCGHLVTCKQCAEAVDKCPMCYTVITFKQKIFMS

On to `CN1C(=O)[C@]2(CCC(=O)OC(C)(C)C)N=C(c3ccc(OCCCO)cc3)O[C@@H]2c2ccccc21`, for which the z-score in assay [1] was 0.476; in assay [2], 0.997 (inactive); in assay [3] it was -1.67 (inactive); in [5] it was -0.441 (inactive); in assay [6], 1.09 (inactive); in assay [7], 1.01 (inactive). The z-score in assay [8] is 0.679 (inactive); in [9], -1.56. The composite z-score was 0.42 (inactive) in [4] and 0.312 in [10].

For `CC(C)CNC(=O)[C@@H]1c2ccccc2C(=O)N(Cc2ccccc2Cl)[C@H]1c1ccc(CO)cc1`, the z-score was 0.611 in assay [1]; -0.161 (inactive) in assay [2]; 0.552 (inactive) in assay [3]; 0.0435 (inactive) in assay [5]; -0.239 (inactive) in [6]; 0.219 (inactive) in [7]. In addition, the values for the z-score in assay [8] and in assay [9] were 0.303 (inactive) and 0.943, respectively. In addition, the composite z-score in [4] was -0.0116 (inactive); in assay [10] it was 0.199.

`O=C1NC(=O)C2C1C=CC(C(O)c1cccc(O)c1)N2Nc1ccc(Cl)cc1Cl` (stereo not given): the z-score was -1.79 in [1]; -13.3 (active) in assay [2]; -1.31 (inactive) in [3]; 0.695 (inactive) in assay [5]; 0.915 (inactive) in assay [6]; -0.526 (inactive) in assay [7]. Moreover, the results for the z-score in assay [8] and in [9] were -3.39 (inactive) and -1.69, respectively. Further, the composite z-score in assay [4] is 1.03 (inactive); in assay [10] it was -0.039.

For `COCCOC(=O)N1C(=O)[C@@]2(c3cc(C#CC4(O)CCCCCC4)ccc31)[C@H](C(=O)N1CCc3cc(OC)c(OC)cc3C1)[C@H]1C(=O)O[C@H](c3ccccc3)[C@H](c3ccccc3)N1[C@@H]2c1ccc(O)cc1`, the z-score in assay [1] is -0.511; in assay [2] it was 0.257 (inactive); in assay [3], -0.263 (inactive); in [5], 1.18 (inactive); in [6] it was 1.39 (inactive); in assay [7], -0.282 (inactive). In addition, the z-score in [8] is -0.252 (inactive); in assay [9] it was -0.0713. The composite z-score in assay [4] is 0.7 (inactive); in assay [10], -0.0703.

As for `Cc1ccccc1C(O)C1C=CC2C(=O)N(c3ccccc3)C(=O)C2N1Nc1ccccc1F` (stereo not given), the z-score is -0.954 in assay [1]; -0.822 (inactive) in [2]; -1.08 (inactive) in assay [3]; 1.07 (inactive) in assay [5]; 0.362 (inactive) in assay [6]; -0.274 (inactive) in [7]. The z-score in assay [8] is -0.542 (inactive); in [9], -1.01. The composite z-score in [4] is 0.115 (inactive); in assay [10], 0.202.

`C=CCC(OC(C)=O)[C@@H]1[C@@H](N(Cc2ccc(-c3cccc(C(F)(F)F)c3)o2)C(=O)Cc2ccc(F)cc2)c2cc(OCCCO)ccc2N1C(=O)c1ccc2ccccc2n1` (stereo not given in full): the z-score was 0.286 in [1]; 0.441 (inactive) in [2]; 0.229 (inactive) in assay [3]; 0.927 (inactive) in [5]; -0.116 (inactive) in [6]; -0.36 (inactive) in [7]. The z-score in [8] is -0.15 (inactive); in assay [9], -0.128. Besides, the composite z-score is -0.235 (inactive) in assay [4] and 0.0454 in [10].

For the compound `COC(=O)[C@@]1(Cc2ccc(F)cc2)[C@H]2c3cc(C(=O)N(C)C)n(CCN4CCOCC4)c3C[C@H]2CN1C(=O)c1ccccc1`, the z-score is 0.255 in assay [1]; 1.22 (inactive) in assay [2]; -0.663 (inactive) in assay [3]; 0.0818 (inactive) in assay [5]; 0.7 (inactive) in [6]; 0.187 (inactive) in assay [7]. The z-score in [8] is -0.957 (inactive); in assay [9] it was 0.874. Further, the composite z-score in [4] is -0.521 (inactive); in assay [10] it was 0.138.

In the case of `COCCOC(=O)N1C(=O)[C@@]2(c3cc(C#CCC(C(=O)OC)C(=O)OC)ccc31)[C@H](C(N)=O)[C@H]1C(=O)O[C@H](c3ccccc3)[C@H](c3ccccc3)N1[C@@H]2c1ccc(OCCO)cc1`, the z-score is 0.58 in assay [1]; 1.53 (inactive) in assay [2]; -0.456 (inactive) in assay [3]; 2.88 (inactive) in [5]; 3.39 (inactive) in [6]; 0.71 (inactive) in assay [7]. Also, the z-score was 0.108 (inactive) in assay [8] and -1.81 in [9]. The composite z-score in assay [4] was -0.383 (inactive); in assay [10], 0.0251.

Consider `COC(=O)c1c(CC[C@@H](CO)NC(=O)N[C@@H](Cc2ccccc2)Cn2cc(-c3cncn3C)nn2)oc(C(C)=O)c1C(=O)OC`, for which the z-score in assay [1] is -0.649; in assay [2], -0.615 (inactive); in assay [3] it was 0.448 (inactive); in assay [5], -1.25 (inactive); in assay [6], -0.688 (inactive); in assay [7], 0.681 (inactive). Further, the z-score was 0.438 (inactive) in assay [8] and -0.332 in assay [9]. Further, the values for the composite z-score in assay [4] and in assay [10] were -2.95 (inactive) and 0.14, respectively.

As for `C#CCN([C@H](/C=C/C1CC1)[C@@H](O)Cc1ccccc1)[C@@H](Cc1ccccc1)C(=O)OC`, the z-score in [1] is 1.82; in [2], 0.0363 (inactive); in assay [3] it was 1.59 (inactive); in [5] it was -0.319 (inactive); in [6], 0.97 (inactive); in [7], 1.07 (inactive). Moreover, the z-score in assay [8] was 0.968 (inactive); in assay [9], 0.737. In addition, the composite z-score in [4] is 0.373 (inactive); in assay [10], 0.271.

Turning to `[N-]=[N+]=NCc1ccccc1C[C@]1(C(=O)NCc2ccccc2)N=C(c2ccc(OCCCO)cc2)O[C@H]1c1ccccc1CN=[N+]=[N-]`, the z-score in assay [1] is -0.907; in [2] it was 0.831 (inactive); in assay [3] it was -0.153 (inactive); in assay [5] it was 1.32 (inactive); in [6], 0.832 (inactive); in [7], 3.04 (inactive). Also, the z-score is 1.01 (inactive) in assay [8] and -0.28 in assay [9]. For the same compound, the results for the composite z-score in assay [4] and in [10] were 0.238 (inactive) and -0.0559, respectively.

Take `COCCOC(=O)N1C(=O)[C@@]2(c3cc(C#CCCO)ccc31)[C@H](C(=O)N1CCc3cc(OC)c(OC)cc3C1)[C@H]1C(=O)O[C@H](c3ccccc3)[C@H](c3ccccc3)N1[C@@H]2c1ccccc1OCCO`: the z-score is 0.713 in assay [1]; 1.68 (inactive) in assay [2]; 0.208 (inactive) in assay [3]; 1.38 (inactive) in assay [5]; 2.69 (inactive) in assay [6]; 0.497 (inactive) in [7]. For the same compound, the results for the z-score in assay [8] and in assay [9] were 0.74 (inactive) and 1.01, respectively. For the same compound, the values for the composite z-score in assay [4] and in [10] were 0.0306 (inactive) and -0.0945, respectively.

These data come from PubChem BioAssay.
